From the supplement of paper PMC7695840
Where a name gives a salt, the structure may show the parent alone.

Key:
[1] = test system: Staphylococcus aureus MW2 delta-mecA (mecA-); assay: normalized GFP fluorescence (growth of mecA- strain) (fraction of control range); higher = more growth of mecA- strain; settings: compound concentration: 150 uM; cefoxitin: subinhibitory; fluorescent label: GFP
In short: (§1)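 Pre-induced S. aureus MW2 cells carrying the gene (DsRed) and deletion cells lacking it (GFP) were combined 1:1 in LB containing a subinhibitory antibiotic dose set each day, then dispensed at 5 µL/well onto 150 μM compound (1.5% DMSO) in 1536-well plates as a single replicate. After 20 h at 37 °C and 90% humidity without shaking, DsRed (540/590) and GFP (485/520) were read. Each channel was scaled per plate between the medians of the single-strain controls, and plates with high untreated ratios and rows with DsRed/GFP >10 were excluded.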

[2] = test system: Staphylococcus aureus MW2 (mecA+); assay: normalized DsRed fluorescence (growth of mecA+ strain) (fraction of control range); higher = more growth of mecA+ strain; settings: compound concentration: 150 uM; cefoxitin: subinhibitory; fluorescent label: DsRed
In short: as §1

| SMILES | normalized GFP fluorescence [1] | normalized DsRed fluorescence [2] |
| --- | --- | --- |
| COc1ccc2cc(CCC(C)=O)ccc2c1 | 0.292 | 0.79 |
| N#Cc1c(N(CC(=O)O)CC(=O)O)sc(C(=O)O)c1CC(=O)O [Strontium ranelate (Protelos)] | 0.212 | 0.694 |
| NC(=O)c1ncn([C@@H]2O[C@H](CO)[C@@H](O)[C@H]2O)c1N [AICAR (Acadesine)] | 0.547 | 0.71 |
| NC(=O)Cc1cccc(C(=O)c2ccccc2)c1N [Nepafenac] | 0.747 | 0.818 |
| Cc1cn([C@H]2C[C@H](N=[N+]=[N-])[C@@H](CO)O2)c(=O)[nH]c1=O | 0.317 | 0.887 |
| CC[C@]1(O)C[C@H]2CN(CCc3c([nH]c4ccccc34)[C@@](C(=O)OC)(c3cc4c(cc3OC)N(C=O)[C@H]3[C@@](O)(C(=O)OC)[C@H](OC(C)=O)[C@]5(CC)C=CCN6CC[C@]43[C@@H]65)C2)C1 | 0.501 | 0.633 |
| Cc1nccn1CC1CCc2c(c3ccccc3n2C)C1=O (stereo not drawn) | 0.319 | 0.626 |
| CC(C)NCC(O)COc1ccc(COCCOC(C)C)cc1 (stereo not drawn) | 0.499 | 0.658 |
| Nc1ccn([C@H]2CC[C@@H](CO)O2)c(=O)n1 | 0.265 | 0.779 |
| O=c1[nH]c(=O)n([C@H]2C[C@H](O)[C@@H](CO)O2)cc1I | 0.363 | 0.546 |
| NCC[C@H](O)C(=O)N[C@@H]1C[C@H](N)[C@@H](O[C@H]2O[C@H](CN)[C@@H](O)[C@H](O)[C@H]2O)[C@H](O)[C@H]1O[C@H]1O[C@H](CO)[C@@H](O)[C@H](N)[C@H]1O [Amikacin hydrate] | 0.412 | 0.639 |
| O=NN(CCCl)C(=O)NCCCl | 0.549 | 0.898 |
| C[C@H]1C[C@H]2[C@@H]3CCC4=CC(=O)C=C[C@]4(C)[C@@]3(F)[C@@H](O)C[C@]2(C)[C@@]1(O)C(=O)CO [Betamethasone (Celestone)] | 0.0397 | 1.3 |
| C[C@]12C=CC(=O)N[C@@H]1CC[C@@H]1[C@@H]2CC[C@]2(C)[C@@H](C(=O)Nc3cc(C(F)(F)F)ccc3C(F)(F)F)CC[C@@H]12 [Dutasteride] | 0.284 | 0.52 |
| CN1CCN(C2=Nc3ccccc3Oc3ccc(Cl)cc32)CC1 | 0.35 | 1.01 |
| CNCCc1ccccn1 | 0.393 | 0.969 |
| CO[C@H]1O[C@@H]2O[C@@]3(C)CC[C@H]4[C@H](C)CC[C@@H]([C@H]1C)[C@@]24OO3 | 0.327 | 1.13 |
| Clc1ccc(C(Cn2ccnc2)OCc2c(Cl)cccc2Cl)c(Cl)c1 (stereo not drawn) [Isoconazole nitrate (Travogen)] | -0.00251 | 0.00958 |
| Cc1ccc(/C(=C\CN2CCCC2)c2ccccn2)cc1 | 0.244 | 0.576 |
| CN(CCOc1ccc(NS(C)(=O)=O)cc1)CCc1ccc(NS(C)(=O)=O)cc1 [Dofetilide (Tikosyn)] | 0.244 | 1.28 |
| NS(=O)(=O)c1cc2c(cc1Cl)NC(C(Cl)Cl)NS2(=O)=O (stereo not drawn) | 0.381 | 0.814 |
| CC#C[C@]1(O)CC[C@H]2[C@@H]3CCC4=CC(=O)CCC4=C3[C@@H](c3ccc(N(C)C)cc3)C[C@@]21C | 0.622 | 0.695 |
| CCc1ccc(CCOc2ccc(CC3SC(=O)NC3=O)cc2)nc1 (stereo not drawn) | 0.499 | 0.952 |

| SMILES | normalized GFP fluorescence [1] | normalized DsRed fluorescence [2] |
| --- | --- | --- |
| C[C@H](N)[C@H](O)c1cccc(O)c1 | 0.482 | 0.581 |
| CC(C(=O)O)c1ccc(C(=O)c2cccs2)cc1 (stereo not drawn) | 0.344 | 0.423 |
| CCCCNc1cc(C(=O)O)cc(S(N)(=O)=O)c1Oc1ccccc1 | 0.446 | 0.877 |
| NC(=O)c1ccccc1O | 0.52 | 0.666 |
| Fc1ccc([C@@H]2CCNC[C@H]2COc2ccc3c(c2)OCO3)cc1 | -0.0171 | 1.15 |
| Cc1ccccc1C(=O)Nc1ccc(C(=O)N2CCCC(O)c3cc(Cl)ccc32)c(C)c1 (stereo not drawn) | 0.188 | 0.541 |
| CCOC(=O)C1=C[C@@H](OC(CC)CC)[C@H](NC(C)=O)[C@@H](N)C1 | 0.257 | 0.588 |
| O=C1NCC2(CCN(CCc3ccccc3)CC2)O1 | 0.307 | 0.724 |
| C[N+](C)(C)CCOC(N)=O | 0.245 | 0.816 |
| Cc1ccnc2c1NC(=O)c1cccnc1N2C1CC1 | 0.755 | 0.431 |
| Oc1ccc(O)cc1 | 0.379 | 0.882 |
| CCCCC(CC)COC(=O)C=Cc1ccc(OC)cc1 (stereo not drawn) | 0.289 | 0.473 |
| COc1ccc2cccc(CCNC(C)=O)c2c1 [Agomelatine] | 0.243 | 0.62 |
| CC[C@]1(O)C[C@@H]2CN(CCc3c([nH]c4ccccc34)[C@@](C(=O)OC)(c3cc4c(cc3OC)N(C)[C@H]3[C@@](O)(C(=O)OC)[C@H](OC(C)=O)[C@]5(CC)C=CCN6CC[C@]43[C@@H]65)C2)C1 [Vinblastine] | 0.0776 | 0.851 |
| c1cc(CN2CCCNCCNCCCNCC2)ccc1CN1CCCNCCNCCCNCC1 [Plerixafor] | 0.396 | 0.938 |
| Cc1cn([C@@H]2C[C@@H](O)[C@H](CO)O2)c(=O)[nH]c1=O [Telbivudine (Sebivo, Tyzeka)] | 0.205 | 0.951 |
| COc1ccccc1OCC(O)COC(N)=O (stereo not drawn) | 0.207 | 0.692 |
| COC(=O)[C@@H]1[C@H]2C[C@H]3c4[nH]c5ccccc5c4CCN3C[C@@H]2CC[C@@H]1O | 0.259 | 0.809 |
| C[C@H]1[C@H](OC(=O)CCC(=O)O)O[C@@H]2O[C@@]3(C)CC[C@H]4[C@H](C)CC[C@@H]1[C@@]24OO3 | 0.737 | 0.712 |
| CC(=O)O[C@]1(C(C)=O)CC[C@H]2[C@@H]3C=C(C)C4=CC(=O)CC[C@]4(C)[C@H]3CC[C@@]21C | 0.381 | 0.78 |
| CCC(=O)O[C@@H](O[P@](=O)(CCCCc1ccccc1)CC(=O)N1C[C@H](C2CCCCC2)C[C@H]1C(=O)O)C(C)C [Fosinopril sodium (Monopril)] | 0.0781 | 0.378 |
| CCC(=O)O[C@]1(C(=O)SCF)[C@H](C)C[C@H]2[C@@H]3C[C@H](F)C4=CC(=O)C=C[C@]4(C)[C@@]3(F)[C@@H](O)C[C@@]21C | 0.777 | 0.959 |
| COC1=CC(=O)C[C@@H](C)[C@]12Oc1c(Cl)c(OC)cc(OC)c1C2=O | 0.227 | 0.425 |

| SMILES | normalized GFP fluorescence [1] | normalized DsRed fluorescence [2] |
| --- | --- | --- |
| CCN(CC)C(=O)N1CCN(C)CC1 | 0.599 | 0.455 |
| CCOC(=O)c1ncn2c1CN(C)C(=O)c1cc(F)ccc1-2 | 0.408 | 0.611 |
| COCCCC/C(=N\OCCN)c1ccc(C(F)(F)F)cc1 | 0.551 | 0.562 |
| CCOC(=O)C1=C(COCCN)NC(C)=C(C(=O)OC)C1c1ccccc1Cl (stereo not drawn) | -0.0144 | 1.06 |
| NCCNCCNCCN | 0.763 | 0.66 |
| CC(=O)OCC(=O)NCCCOc1cccc(CN2CCCCC2)c1 [Roxatidine acetate HCl] | 0.438 | 0.76 |
| CNCc1ccc(-c2[nH]c3cc(F)cc4c3c2CCNC4=O)cc1 | 0.424 | 0.641 |
| CC(C)[C@H](N)C(=O)OCC(CO)OCn1cnc2c(=O)nc(N)[nH]c21 (stereo partly drawn) | 0.546 | 0.722 |
| CN(C)CCCN1c2ccccc2Sc2ccc(C(F)(F)F)cc21 | -0.00501 | 1.49 |
| CC1(C)[C@@H](O)CC[C@]2(C)[C@H]3C(=O)C=C4[C@@H]5C[C@@](C)(C(=O)O)CC[C@]5(C)CC[C@@]4(C)[C@]3(C)CC[C@@H]12 [Enoxolone (Glycyrrhetin)] | 0.0336 | 0.987 |
| CCC(=O)OCC(=O)[C@@]1(OC(=O)CC)[C@@H](C)C[C@H]2[C@@H]3CCC4=CC(=O)C=C[C@]4(C)[C@@]3(Cl)[C@@H](O)C[C@@]21C | 0.322 | 0.958 |
| CN(C)c1nc(N(C)C)nc(N(C)C)n1 | 0.159 | 0.887 |
| CC(C)NCC(O)COc1cccc2ccccc12 (stereo not drawn) | 0.142 | 1.24 |
| CC(C)NCC(O)COc1ccc(CCOCC2CC2)cc1 (stereo not drawn) [Betaxolol hydrochloride (Betoptic)] | 0.372 | 0.674 |
| COc1ccc2c3c1O[C@H]1C[C@@H](O)C=C[C@@]31CCN(C)C2 | 0.508 | 0.677 |
| Nc1nc(=O)[nH]cc1F | 0.282 | 0.62 |
| Nc1ncn([C@@H]2O[C@H](CO)[C@@H](O)[C@H]2O)c(=O)n1 | 0.292 | 0.51 |
| O=C(Oc1ccccc1C(=O)O)c1ccccc1O | 0.297 | 0.236 |
| CCCN(CCC)C(=O)C(CCC(=O)O)NC(=O)c1ccccc1 (stereo not drawn) | 0.792 | 0.55 |
| CN(C)C(=O)COC(=O)Cc1ccc(OC(=O)c2ccc(NC(=N)N)cc2)cc1 [Camostat Mesilate (FOY-305)] | 0.0607 | 0.818 |
| Cc1nc2n(c(=O)c1CCN1CCC(c3noc4cc(F)ccc34)CC1)CCCC2 | 0.481 | 0.492 |
| CC1=C(C(=O)O)N2C(=O)[C@@H](NC(=O)[C@H](N)c3ccc(O)cc3)[C@H]2SC1 | 0.0167 | 1.2 |
| CC1=C(/C=C/C(C)=C/C=C/C(C)=C/C(=O)O)C(C)(C)CCC1 | -0.00103 | 0.642 |
